Assay [1] addresses Bile acid receptor (Homo sapiens) (UniProt Q96RI1). The assay can be described thus: qHTS assay for small molecule agonists of farnesoid X receptor signaling (AID 588527).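 Further: 0% = vehicle basal and 100% = reference agonist.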 Conditions: HEK293T FXR-UAS-bla, beta-lactamase ratio, 16 h; stronger effect = higher value. Put shortly: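 Read-out: beta-lactamase reporter fluorescence with CCF4 substrate in GeneBLAzer FXR-UAS-bla HEK293T cells, after 16 h compound exposure at 37 C. Response scaled between DMSO basal (0%) and chenodeoxycholic acid at 100 uM (100%).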
Background: qHTS replaces the single test concentration by a dilution series.

The target in assay [2] is Peroxisome proliferator-activated receptor delta (Homo sapiens) (UniProt Q03181). The assay can be described thus: qHTS assay for small molecule agonists of peroxisome proliferator-activated receptor delta signaling (AID 588534).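 Further: 0% = DMSO basal wells and 100% = positive control agonist at 10 µM.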 The note with it: HEK293T PPARdelta-UAS-bla, beta-lactamase ratio, 18 h; series mostly up to 76.7 µM. Put shortly: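 EC50 and efficacy values derive from Hill fits of a concentration series in a beta-lactamase reporter cell assay. Exposure is 18 hrs at 37 C, with CCF4 fluorescence as the readout.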
Peroxisome proliferator-activated receptor delta (Homo sapiens), sequence (Q03181 whole entry, looked up): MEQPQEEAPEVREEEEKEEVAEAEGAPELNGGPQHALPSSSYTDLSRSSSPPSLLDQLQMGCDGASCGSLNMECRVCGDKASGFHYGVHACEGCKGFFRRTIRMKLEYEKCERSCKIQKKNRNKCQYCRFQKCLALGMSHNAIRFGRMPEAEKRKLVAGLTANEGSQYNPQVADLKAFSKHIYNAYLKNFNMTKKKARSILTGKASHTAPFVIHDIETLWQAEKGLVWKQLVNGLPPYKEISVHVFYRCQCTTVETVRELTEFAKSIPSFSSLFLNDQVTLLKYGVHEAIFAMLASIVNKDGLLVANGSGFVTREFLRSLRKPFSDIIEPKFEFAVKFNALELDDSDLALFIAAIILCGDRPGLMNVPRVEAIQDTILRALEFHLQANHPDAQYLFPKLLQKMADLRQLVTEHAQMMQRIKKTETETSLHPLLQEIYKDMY

Assay [3] deals with Glucocorticoid receptor (Homo sapiens) (UniProt P04150). Put plainly: qHTS assay for small molecule agonists of glucocorticoid receptor signaling (AID 588532; active means well fitted curve in the direction sought with a large enough effect in the signal ratio, with a control signal flat; the % refers to the signal ratio;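 further: 100% = dexamethasone at 0.1 µM and 0% = DMSO only wells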). The note with it: HeLa MMTV-bla, beta-lactamase ratio, agonist, 18 h; stronger effect = higher value; percent of dexamethasone control, DMSO zero. Put shortly: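 Quantitative HTS using CellSensor MMTV-bla HeLa cells in charcoal/dextran-treated serum; compounds tested up to 92 uM. After 18 h at 37 C, CCF4 dye reported reporter induction.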
Glucocorticoid receptor (Homo sapiens), sequence (P04150 whole entry, looked up): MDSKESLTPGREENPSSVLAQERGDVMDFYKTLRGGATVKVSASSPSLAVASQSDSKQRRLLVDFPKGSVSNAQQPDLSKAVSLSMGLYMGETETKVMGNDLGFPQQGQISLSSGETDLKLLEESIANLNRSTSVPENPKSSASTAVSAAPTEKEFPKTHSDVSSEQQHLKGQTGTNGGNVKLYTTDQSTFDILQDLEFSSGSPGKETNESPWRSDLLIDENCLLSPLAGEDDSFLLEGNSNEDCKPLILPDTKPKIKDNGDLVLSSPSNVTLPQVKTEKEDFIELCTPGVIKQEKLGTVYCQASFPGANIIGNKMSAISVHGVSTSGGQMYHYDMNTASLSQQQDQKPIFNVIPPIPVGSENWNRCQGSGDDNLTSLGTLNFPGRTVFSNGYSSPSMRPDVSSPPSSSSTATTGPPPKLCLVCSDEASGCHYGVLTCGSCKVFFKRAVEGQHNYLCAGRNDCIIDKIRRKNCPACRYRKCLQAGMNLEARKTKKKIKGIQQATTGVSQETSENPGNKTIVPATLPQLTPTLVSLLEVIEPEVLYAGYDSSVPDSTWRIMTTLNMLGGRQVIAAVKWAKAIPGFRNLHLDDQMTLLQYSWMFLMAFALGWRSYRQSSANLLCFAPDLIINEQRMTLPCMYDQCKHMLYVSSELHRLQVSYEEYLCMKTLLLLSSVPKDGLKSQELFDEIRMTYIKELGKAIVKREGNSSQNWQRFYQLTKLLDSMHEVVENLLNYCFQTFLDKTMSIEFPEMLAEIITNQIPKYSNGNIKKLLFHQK

Assay [4] is described as follows: qHTS assay for small molecule antagonists of peroxisome proliferator-activated receptor delta signaling (AID 588535; active means well fitted inhibition curve with a large enough effect in the signal ratio, with a control signal flat, not every such curve was filed as active; the % refers to the signal ratio;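 on max response: cells co-treated with a PPAR-delta agonist as stimulator during compound exposure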). The note with it: HEK293T PPARd-UAS-bla, beta-lactamase FRET ratio, 18 h; 460 nm channel. A digest of the protocol:
(§1)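 Antagonist-mode qHTS using GeneBLAzer PPAR-delta-UAS-bla HEK293T cells; compound exposure 18 hrs at 37 C over a titration. Ratiometric CCF4 fluorescence at 460/530 nm; concentration-response points fitted to the Hill equation.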

The target of assay [5] is Peroxisome proliferator-activated receptor delta (Homo sapiens) (UniProt Q03181). The assay is described as above. Conditions: HEK293T PPARd-UAS-bla, beta-lactamase FRET ratio, 18 h; series mostly up to 76.7 µM. A digest of the protocol:
as §1

Assay [6] has as its target Peroxisome proliferator-activated receptor gamma (Homo sapiens) (UniProt P37231). The assay can be described thus: qHTS assay for small molecule antagonists of peroxisome proliferator-activated receptor gamma signaling (AID 588537; active means well fitted inhibition curve with a large enough effect in the signal ratio, with a control signal flat, not every such curve was filed as active; the % refers to the signal ratio; further: potency means the concentration at half of the fitted maximal effect). Conditions: HEK293 PPARg-UAS-bla, beta-lactamase ratio, antagonist mode; series mostly up to 76.8 µM. Put shortly: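 Cell-based beta-lactamase assay; GW9662 served as the antagonist control. Stimulation used rosiglitazone, final 50 nM, 16 h, 37 C.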

Assay [7] deals with Vitamin D3 receptor (Homo sapiens) (UniProt P11473). The assay can be described thus: qHTS assay for small molecule antagonists of vitamin D receptor signaling (AID 588541).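 Further: receptor activated by calcitriol during compound treatment; on the % scale 0 is the no-effect control and ±100 the full control effect.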 The note with it: HEK293T VDR-UAS-bla, beta-lactamase ratio, antagonist mode; series mostly up to 76.7 µM. A digest of the protocol: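 Antagonist-mode beta-lactamase reporter assay: HEK293T VDR-UAS-bla cells were exposed to titrated compound alongside 1-alpha,25-dihydroxyvitamin D3 at 3 nM final for 16 h. Values were normalized to the 50 nM agonist control and DMSO basal, with IC50 and efficacy from Hill equation fits.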
Vitamin D3 receptor (Homo sapiens), sequence (P11473 whole entry, looked up): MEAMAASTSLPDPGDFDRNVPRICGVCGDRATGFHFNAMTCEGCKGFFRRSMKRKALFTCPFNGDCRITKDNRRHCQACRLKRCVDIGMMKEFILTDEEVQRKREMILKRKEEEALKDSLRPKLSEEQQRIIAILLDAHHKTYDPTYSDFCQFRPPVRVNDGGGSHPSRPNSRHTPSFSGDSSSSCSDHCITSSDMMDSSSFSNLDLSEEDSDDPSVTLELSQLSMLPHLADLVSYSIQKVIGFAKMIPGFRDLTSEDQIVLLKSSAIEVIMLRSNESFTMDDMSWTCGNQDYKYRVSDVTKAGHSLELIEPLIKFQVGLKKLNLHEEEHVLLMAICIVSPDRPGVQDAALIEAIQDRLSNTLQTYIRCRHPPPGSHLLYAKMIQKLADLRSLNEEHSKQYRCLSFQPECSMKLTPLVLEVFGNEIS

Assay [8] shares this target. Put plainly: qHTS assay for small molecule agonists of vitamin D receptor signaling (AID 588543).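 Further: 0% = DMSO basal and 100% = reference agonist control.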 Conditions: HEK293T VDR-UAS-bla, beta-lactamase ratio, 16 h; series mostly up to 76.8 µM. Put shortly:
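VDR-UAS-bla HEK293T cells, 2000/well, 2% charcoal-stripped FBS; compound titration 16 h at 37 C; CCF4 beta-lactamase ratio read. Normalized to 50 nM 1-alpha,25-dihydroxyvitamin D3 (100%) and DMSO; Hill fit gives EC50, efficacy.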

The nature of assay [9]: qHTS assay for small molecule agonists of retinoid X receptor alpha signaling (AID 588544). Further: potency means the concentration at half of the fitted maximal effect.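 On activation: 0% = DMSO basal wells and 100% = reference agonist.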 The note with it: HEK293T RXRa-UAS-bla, beta-lactamase reporter, 18 h; 530 nm emission.
Assay [10] concerns the target Retinoic acid receptor RXR-alpha (Homo sapiens) (UniProt P19793). The assay is described as above. Conditions: HEK293T RXRa-UAS-bla, beta-lactamase reporter, 18 h; series mostly up to 76.7 µM.
In assay [11] the target is Thyroid hormone receptor beta (Homo sapiens) (UniProt P10828). The assay can be described thus: qHTS assay for small molecule agonists of thyroid hormone receptor beta signaling (AID 588545). The note with it: TR-UAS-bla GripTite HEK 293, beta-lactamase ratio, agonist mode, 18 h, percent of T3 response, DMSO as zero; series mostly up to 76.7 µM. A digest of the protocol:
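In this cell-based screen, titrated compounds act on HEK 293 cells held in medium with 2% charcoal/dextran FBS, NEAA and pyruvate for 18 hrs at 37 C. Responses are expressed relative to T3 (10 nM) as 100% and basal DMSO as 0%.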

Assay [12] is described as follows: qHTS assay for small molecule antagonists of retinoid X receptor alpha signaling (AID 588546; active means well fitted inhibition curve with a large enough effect in the signal ratio, with a control signal flat, not every such curve was filed as active; the % refers to the signal ratio;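 further: cells stimulated with 9-cis-retinoic acid as agonist; on the % scale 0 is the no-effect control and ±100 the full control effect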). Conditions: HEK293T RXRa-UAS-bla, beta-lactamase ratio, antagonist mode; measured here: W530 green channel, cytotoxicity proxy. A digest of the protocol:
(§2)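 Beta-lactamase reporter inhibition, read as CCF4 fluorescence ratio (ex 405, em 460/530 nm) after 2 h at RT. HEK293T UAS-bla cells, 2500/well, were stimulated with 9-cis-RA at 500 or 100 nM final alongside test compound for 18 h at 37 C.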

In assay [13] the target is Retinoic acid receptor RXR-alpha (Homo sapiens) (UniProt P19793). The description is as above. The note with it: HEK293T RXRa-UAS-bla, beta-lactamase ratio, antagonist mode. A digest of the protocol:
as §2

For assay [14], the target named is Thyroid hormone receptor beta (Homo sapiens) (UniProt P10828). The assay can be described thus: qHTS assay for small molecule antagonists of thyroid hormone receptor beta signaling (AID 588547; active means well fitted inhibition curve with a large enough effect in the signal ratio, with a control signal flat, not every such curve was filed as active; the % refers to the signal ratio;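 further: cells stimulated with 0.4 nM T3 agonist during compound exposure; on the % scale 0 is the no-effect control and ±100 the full control effect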). Conditions: TR-UAS-bla HEK293, beta-lactamase ratio, antagonist mode, 18 h. A digest of the protocol:
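Inhibition of T3-driven (0.4nM final) beta-lactamase reporter activity was measured over 0.59 nM to 92 uM compound after 18 h at 37 C. The cells were GripTite HEK293 TR-UAS-bla in charcoal/dextran-stripped serum, with CCF4 ratio read-out and IC50 from Hill fits.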

The target of assay [15] is Luciferin 4-monooxygenase (Photinus pyralis) (UniProt P08659). The assay can be described thus: Biochemical firefly luciferase enzyme assay for NPC (AID 624030; active means well fitted inhibition curve with a large enough effect; further: nearly all actives have a fitted effect of over 70% in size; further: potency means the concentration at half of the fitted maximal effect). The note with it: purified P. pyralis luciferase, luminescence, 5 min; series mostly up to 58.6 µM. Put shortly: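 Direct inhibition of firefly luciferase enzyme (10 nM final, 50 mM Tris Acetate) assessed by luminescence within 5 minutes. Percent activity scaled between DMSO and PTC124 positive control, with concentration-effect curves classified by fit quality and response.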

The target of assay [16] is Glucocorticoid receptor (Homo sapiens) (UniProt P04150). The assay can be described thus: qHTS assay for small molecule antagonists of glucocorticoid receptor signaling (AID 588533; active means well fitted inhibition curve with a large enough effect in the signal ratio, with a control signal flat, not every such curve was filed as active; the % refers to the signal ratio;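 further: cells stimulated with 2 nM dexamethasone as agonist; on the % scale 0 is the no-effect control and ±100 the full control effect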). The note with it: HeLa MMTV-bla, GRE beta-lactamase ratio, antagonist mode, 18 h; series mostly up to 76.8 µM. Put shortly: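 Antagonist-mode qHTS: compound titrations added to GRE-bla HeLa cells, then dexamethasone 2 nM final; 18 h, 37 C. CCF4 FRET fluorescence normalized to dexamethasone and DMSO; IC50 from Hill fit.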

The target of assay [17] is Peroxisome proliferator-activated receptor gamma (Homo sapiens) (UniProt P37231). Put plainly: qHTS assay for small molecule agonists of peroxisome proliferator-activated receptor gamma signaling (AID 588536; active means well fitted curve in the direction sought with a large enough effect in the signal ratio, with a control signal flat, not every such curve was filed as active; the % refers to the signal ratio;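 further: 0% = DMSO basal wells and 100% = rosiglitazone at 2 µM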). Conditions: HEK293 PPARg-UAS-bla, beta-lactamase ratio, 16 h, percent of rosiglitazone response, DMSO as zero; series mostly up to 76.7 µM. A digest of the protocol:
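Beta-lactamase reporter read-out: CCF4 fluorescence (ex 405, em 460/530 nm) after 2 h at RT. HEK293 GeneBLAzer cells were treated for 16 h at 37 C. Hill fits gave EC50 and efficacy versus 2 uM rosiglitazone (100%) and DMSO (0%).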

For assay [18], the target named is Voltage-gated inwardly rectifying potassium channel KCNH2 (Homo sapiens) (UniProt Q12809). Put plainly: qHTS Assay for Small Molecule Inhibitors of the Human hERG Channel Activity (AID 588834; active means well fitted inhibition curve with a large enough effect;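 further: lower thallium flux fluorescence means stronger hERG block; nearly all actives have a fitted effect of over 50% in size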; further: potency means the concentration at half of the fitted maximal effect). Conditions: U2OS BacMam hERG, FluxOR thallium flux fluorescence; series mostly up to 46.1 µM. Put shortly: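 Thallium serves as surrogate for K+ influx through BacMam-delivered hERG in U2OS cells. Compounds are added for about 10 minutes after dye loading; stimulation buffer then starts flux, monitored kinetically on FDSS.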
Voltage-gated inwardly rectifying potassium channel KCNH2 (Homo sapiens), sequence (Q12809 whole entry, looked up): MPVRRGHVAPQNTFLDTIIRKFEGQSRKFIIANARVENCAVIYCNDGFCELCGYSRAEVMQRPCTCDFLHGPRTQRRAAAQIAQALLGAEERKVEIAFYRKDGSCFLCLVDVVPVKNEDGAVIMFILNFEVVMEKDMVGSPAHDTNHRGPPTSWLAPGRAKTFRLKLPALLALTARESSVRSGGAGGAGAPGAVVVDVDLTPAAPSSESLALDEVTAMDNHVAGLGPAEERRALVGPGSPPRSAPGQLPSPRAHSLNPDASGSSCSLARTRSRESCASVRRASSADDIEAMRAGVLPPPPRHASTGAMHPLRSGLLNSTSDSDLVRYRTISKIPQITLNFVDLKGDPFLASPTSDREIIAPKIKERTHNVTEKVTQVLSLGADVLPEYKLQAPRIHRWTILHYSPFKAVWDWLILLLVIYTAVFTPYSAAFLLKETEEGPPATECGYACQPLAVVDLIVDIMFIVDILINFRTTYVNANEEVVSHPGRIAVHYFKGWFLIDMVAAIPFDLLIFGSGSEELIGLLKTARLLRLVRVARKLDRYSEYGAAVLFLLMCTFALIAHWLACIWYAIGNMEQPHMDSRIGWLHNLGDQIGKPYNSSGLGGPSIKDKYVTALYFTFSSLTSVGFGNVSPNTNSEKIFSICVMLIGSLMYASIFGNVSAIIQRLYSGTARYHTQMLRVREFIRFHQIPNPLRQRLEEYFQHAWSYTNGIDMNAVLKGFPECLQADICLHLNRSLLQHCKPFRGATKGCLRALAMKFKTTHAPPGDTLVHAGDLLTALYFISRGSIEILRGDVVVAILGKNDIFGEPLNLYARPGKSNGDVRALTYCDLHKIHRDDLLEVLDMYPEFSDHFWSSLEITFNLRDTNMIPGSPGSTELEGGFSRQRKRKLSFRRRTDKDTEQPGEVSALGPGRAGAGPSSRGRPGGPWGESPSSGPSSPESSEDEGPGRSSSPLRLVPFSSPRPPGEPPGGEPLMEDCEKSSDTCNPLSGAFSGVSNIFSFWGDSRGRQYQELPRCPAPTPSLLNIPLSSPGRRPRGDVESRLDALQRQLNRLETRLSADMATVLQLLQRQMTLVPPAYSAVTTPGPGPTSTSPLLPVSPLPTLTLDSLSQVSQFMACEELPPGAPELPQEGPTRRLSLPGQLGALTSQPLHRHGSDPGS

Values joined by “and” are separate entries in the source; they are usually repeats but may differ in a detail not shown here. Equal values may be shown once. Records with an inconclusive call do not appear. Active and inactive are the calls of the source. Unless noted, the call rests on the fitted dose curve.

Thyroid hormone receptor beta (Homo sapiens), sequence (P10828 whole entry, looked up): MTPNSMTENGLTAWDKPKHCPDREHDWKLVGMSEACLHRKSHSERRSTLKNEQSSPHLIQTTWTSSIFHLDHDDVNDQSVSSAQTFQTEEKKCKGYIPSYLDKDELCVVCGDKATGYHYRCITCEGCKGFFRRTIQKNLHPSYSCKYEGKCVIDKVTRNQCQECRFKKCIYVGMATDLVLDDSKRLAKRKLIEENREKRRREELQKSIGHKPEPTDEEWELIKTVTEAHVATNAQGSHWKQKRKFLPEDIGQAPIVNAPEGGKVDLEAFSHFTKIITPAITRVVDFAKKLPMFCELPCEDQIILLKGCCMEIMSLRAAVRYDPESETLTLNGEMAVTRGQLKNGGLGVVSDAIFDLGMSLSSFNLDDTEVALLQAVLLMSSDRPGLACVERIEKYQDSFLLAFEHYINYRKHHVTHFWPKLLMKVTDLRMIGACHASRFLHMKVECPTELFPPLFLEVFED
Bile acid receptor (Homo sapiens), sequence (Q96RI1 whole entry, looked up): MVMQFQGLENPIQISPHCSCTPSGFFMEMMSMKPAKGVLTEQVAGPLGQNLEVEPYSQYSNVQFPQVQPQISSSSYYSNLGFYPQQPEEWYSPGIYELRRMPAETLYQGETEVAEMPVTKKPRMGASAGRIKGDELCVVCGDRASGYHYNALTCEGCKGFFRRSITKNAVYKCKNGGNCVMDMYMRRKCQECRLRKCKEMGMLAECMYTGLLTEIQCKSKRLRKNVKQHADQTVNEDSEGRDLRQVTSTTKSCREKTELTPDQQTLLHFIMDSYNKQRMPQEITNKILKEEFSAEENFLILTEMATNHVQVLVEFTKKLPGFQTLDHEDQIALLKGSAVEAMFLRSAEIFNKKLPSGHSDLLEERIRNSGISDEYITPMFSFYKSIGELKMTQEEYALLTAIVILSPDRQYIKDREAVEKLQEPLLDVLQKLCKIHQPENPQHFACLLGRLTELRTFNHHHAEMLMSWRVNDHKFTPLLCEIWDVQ
Retinoic acid receptor RXR-alpha (Homo sapiens), sequence (P19793 whole entry, looked up): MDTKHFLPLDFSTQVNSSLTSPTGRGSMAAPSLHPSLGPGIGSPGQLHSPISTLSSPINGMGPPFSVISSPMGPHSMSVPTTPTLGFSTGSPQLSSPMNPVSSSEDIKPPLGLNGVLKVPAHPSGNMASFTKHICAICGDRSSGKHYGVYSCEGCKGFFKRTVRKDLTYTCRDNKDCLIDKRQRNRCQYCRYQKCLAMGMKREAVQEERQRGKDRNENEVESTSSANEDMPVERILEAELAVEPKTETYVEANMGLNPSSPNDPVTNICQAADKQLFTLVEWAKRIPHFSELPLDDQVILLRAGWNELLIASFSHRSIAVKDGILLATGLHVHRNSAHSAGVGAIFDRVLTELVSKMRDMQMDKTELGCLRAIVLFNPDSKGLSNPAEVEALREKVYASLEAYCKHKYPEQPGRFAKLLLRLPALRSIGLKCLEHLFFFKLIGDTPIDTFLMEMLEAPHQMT
Peroxisome proliferator-activated receptor gamma (Homo sapiens), sequence (P37231 whole entry, looked up): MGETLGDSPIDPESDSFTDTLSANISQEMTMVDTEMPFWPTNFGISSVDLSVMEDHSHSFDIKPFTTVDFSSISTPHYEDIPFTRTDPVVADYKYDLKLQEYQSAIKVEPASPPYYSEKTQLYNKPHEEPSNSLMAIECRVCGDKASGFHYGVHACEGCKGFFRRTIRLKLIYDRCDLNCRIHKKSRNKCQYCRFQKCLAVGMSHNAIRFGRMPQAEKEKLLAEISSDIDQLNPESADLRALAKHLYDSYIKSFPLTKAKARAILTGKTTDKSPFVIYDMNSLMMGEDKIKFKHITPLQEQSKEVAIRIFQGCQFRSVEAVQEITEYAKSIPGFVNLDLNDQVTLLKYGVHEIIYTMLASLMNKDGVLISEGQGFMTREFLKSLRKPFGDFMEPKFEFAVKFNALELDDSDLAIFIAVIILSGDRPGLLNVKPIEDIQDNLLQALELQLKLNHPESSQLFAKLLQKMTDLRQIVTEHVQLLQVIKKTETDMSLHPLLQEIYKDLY

As to `C[C@]12C[C@H](O)[C@H]3[C@@H](CCC4=CC(=O)CC[C@@]43C)[C@@H]1CC[C@@H]2C(=O)CO`, the activation in assay [1] is -2.3% (inactive). Further, the result in assay [2] was inactive.

For the compound `CS(=O)(=O)c1ccc(C(=O)C2C(=O)CCCC2=O)c([N+](=O)[O-])c1`, the activation in assay [1] is -1.16% (inactive); in assay [3], 6.35% (inactive). Also, the max response in assay [4] was 30.2%; in [9], 11.3%; in assay [12], -0.159%; in assay [13] it was 0.528% (inactive). Also, the Potency entry in assay [5], in assay [6], in [7] and in assay [15] was “inactive” each time. For the same compound, the result in [8] and in assay [11] was inactive. Also, in assay [10], the Potency was 17.8 µM (active). In addition, the activity change % (negative = inhibition) in assay [14] is 9.38% (inactive).

Consider `CC(C)(C)c1ccc(O)c(O)c1`, for which, in assay [1], the activation was 9.58% (inactive) and -7.97% (inactive). Moreover, the result in assay [2] was inactive.

Turning to `O=[N+]([O-])/N=C1\NCCN1Cc1ccc(Cl)nc1`, the activation is 1.01% (inactive) in [1] and 6.65% (inactive) in assay [3]. The Potency entry in assay [16], in assay [6], in [7], in assay [10] and in assay [18] was “inactive” each time. In addition, the outcome in assay [17] and in assay [11] was inactive. Further, the max response in assay [9] was -17.3%; in assay [12], -10.6%; in [13], -0.806% (inactive).

As to `C1=CC2C3C=CC(C3)C2C1` (configuration not stated), in [1], the activation is -0.353% (inactive).

Regarding `O=[N+]([O-])c1c(Cl)c(Cl)cc(Cl)c1Cl`, the activation in assay [1] was -1.27% (inactive). Besides, the outcome in [2], in assay [17], in assay [8] and in [11] was inactive. Moreover, the max response is -4.54% in assay [4], -2.76% in assay [9], -4.05% in [12] and 6.87% (inactive) in [13]. Besides, the Potency entry in assay [5], in assay [7], in assay [10], in assay [18] and in assay [15] was “inactive” throughout. The Potency in [6] is 15.8 µM (active). Besides, the activity change % (negative = inhibition) in assay [14] is -0.964% (inactive).

For the compound `Nc1ccc(Cl)cc1N`, the activation in assay [1] is 0.723% (inactive); in assay [3], 0.0302% (inactive) and -3.42% (inactive). The Potency entry in assay [16], in assay [7] and in assay [10] was “inactive” in each case. The outcome in [17], in assay [8] and in assay [11] was inactive. The max response was 13.9% in assay [9]; 11.5% and -1.67% in assay [12]; -1.75% (inactive) and 0.323% (inactive) in [13]. Further, in [14], the activity change % (negative = inhibition) is -20.8% (inactive). For the same compound, the Potency was 39.8 µM (active) in assay [18] and 3.32 µM (active) in assay [15].

Regarding `CN(C)c1ccc(N=NS(=O)(=O)O)cc1`, the result in assay [2] was inactive.

With `[Cl][In]([Cl])[Cl]`, the result in assay [2] was inactive. Moreover, the Potency in assay [15] was 14.8 µM (active).

Take `C=CCNC(N)=S`: the outcome in assay [2] was inactive.

As for `O=C(Nc1ccccc1-c1ccc(Cl)cc1)c1cccnc1Cl`, in [3], the activation was -16.1% (inactive). In addition, the Potency entry in [16], in [7] and in assay [15] was “inactive” in each case. In addition, the outcome in [2], in assay [17], in [8] and in [11] was inactive. In addition, the max response in assay [12] is -4.9%; in [13] it was -14.2% (inactive).

For the compound `Nc1ccccc1N`, the result in assay [2] was inactive.

Take `CO/C=C(/C(=O)OC)c1ccccc1Oc1cc(Oc2ccccc2C#N)ncn1`: the activation in assay [3] was -0.939% (inactive). For the same compound, the result in assay [2], in [8] and in [11] was inactive. Further, the Potency entry in assay [7] and in assay [15] was “inactive” each time.

The values are drawn from PubChem BioAssay (NCATS).
